Assay [1] can be described thus: qHTS assay to identify small molecule antagonists of the estrogen related receptor (ERR) signaling pathway - cell viability counter screen (AID 1224818). Further: series mostly up to about 46 µM. In a few lines:
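In the same ERR cell assay, compound-treated wells (17.5 h, 37 C) were multiplexed with a fluorogenic viability reagent, CellTiter-Fluor, read after 30 min to flag cytotoxic substances.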

Assay [2] is described as follows: qHTS assay to identify small molecule agonists of the AP-1 signaling pathway - cell viability counter screen (AID 1159525; calls by dose curve; further: nearly all actives have a fitted effect of over 55% in size; further: potency means the concentration at half of the fitted maximal effect). In a few lines: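 ME-180 AP-1-bla, 2500 cells/well, Opti-MEM + 0.5% dialyzed FBS; overnight 37 °C; cpd 15-pt titration, 5 h 37 °C; CellTiter-Glo 30 min RT; luminescence read; normalised to TOAB and DMSO controls.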
For orientation: In qHTS, concentration-response curves come from the screen itself.

A short description of assay [3]: qHTS assay to identify small molecule agonists of the RXR signaling pathway - cell viability counter screen (AID 1159529). Further: nearly all actives have a fitted effect of over 50% in size. Further: potency means the concentration at half of the fitted maximal effect. The essentials:
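Luminescence from CellTiter-Glo (30 min, RT) measured viability in the same wells as the beta-lactamase reporter readout. Cells: GeneBLAzer RXR-alpha HEK 293T, 2% charcoal-stripped FBS. Compound exposure 16 hr, 37 C.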

Assay [4] can be described thus: qHTS assay to identify small molecule antagonists of the retinoic acid receptor (RAR) signaling pathway (AID 1159552; further: nearly all actives have a fitted effect of over 50% in size; further: potency means the concentration at half of the fitted maximal effect). The essentials:
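Luminescence from a RARE luciferase reporter in C3RL4 cells served as read-out. Cells received compounds together with 1 uM final retinol and incubated 6 hr at 37 C before detection reagent was added for 30 min at room temperature.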

The nature of assay [5]: qHTS assay to identify small molecule agonists of the constitutive androstane receptor (CAR) signaling pathway - cell viability counter screen (AID 1224836). Further: nearly all actives have a fitted effect of over 45% in size. Further: potency means the concentration at half of the fitted maximal effect. The essentials:
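Viability read-out: CellTiter-Fluor fluorescence after 23 h compound exposure at 37 C/5% CO2 in double-stable HepG2-CYP2B6-hCAR cells, with PK11195 present at 0.75 uM final; compounds tested in 15-point titration.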

Assay [6] can be described thus: qHTS assay to identify small molecule antagonists of the constitutive androstane receptor (CAR) signaling pathway - cell viability counter screen (AID 1224837). Further: nearly all actives have a fitted effect of over 45% in size. Further: potency means the concentration at half of the fitted maximal effect. The essentials: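 Using CellTiter-Fluor, viability is scored in HepG2 cells stably carrying hCAR and a 2.2kb CYP2B6 reporter after 23 hr compound exposure across 15 concentrations, with CITCO present at 50 nM.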

Assay [7] addresses Luciferin 4-monooxygenase (Photinus pyralis) (UniProt P08659). In words: qHTS assay to identify small molecule inhibitors of firefly luciferase (AID 1224835). Further: nearly all actives have a fitted effect of over 25% in size. Further: potency means the concentration at half of the fitted maximal effect. In a few lines:
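Quantitative HTS format; KM concentrations of both substrates. Purified P. pyralis FLuc activity quantified from luminescence images.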

The nature of assay [8]: qHTS assay to identify small molecule antagonists of the retinoid acid receptor (RAR) signaling pathway - cell viability counter screen (AID 1159551). Further: nearly all actives have a fitted effect of over 35% in size. Further: potency means the concentration at half of the fitted maximal effect. In a few lines: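 Seed C3RL4 cells; next day add compound, then retinol to 1 uM final; incubate 6 h at 37 C; add CellTiter-Glo; read luminescence after 30 min at RT.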
A short description of assay [9]: qHTS assay to identify small molecule antagonists of the estrogen related receptor (ERR) signaling pathway from Tox21 library - cell viability counter screen (AID 1224834). Further: nearly all actives have a fitted effect of over 30% in size. Further: potency means the concentration at half of the fitted maximal effect. The essentials: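 CellTiter-Fluor fluorescence measured; ERR cells; 17.5 h compound incubation at 37 C; 30 min reagent step.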
The target in assay [10] is Nuclear receptor subfamily 1 group I member 3 (Homo sapiens) (UniProt Q14994). The assay can be described thus: qHTS assay to identify small molecule agonists of the constitutive androstane receptor (CAR) signaling pathway (AID 1224839). Further: series mostly up to about 92 µM; nearly all actives have a fitted effect of over 15% in size. In a few lines: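 Luminescence read-out (ONE-Glo, 30 min, room temperature) from double-stable HepG2-CYP2B6-hCAR cells exposed 24 h to 15-point compound series in presence of 0.75 uM PK11195 final.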
Sequence of Nuclear receptor subfamily 1 group I member 3 (Homo sapiens) (Q14994 whole entry, looked up): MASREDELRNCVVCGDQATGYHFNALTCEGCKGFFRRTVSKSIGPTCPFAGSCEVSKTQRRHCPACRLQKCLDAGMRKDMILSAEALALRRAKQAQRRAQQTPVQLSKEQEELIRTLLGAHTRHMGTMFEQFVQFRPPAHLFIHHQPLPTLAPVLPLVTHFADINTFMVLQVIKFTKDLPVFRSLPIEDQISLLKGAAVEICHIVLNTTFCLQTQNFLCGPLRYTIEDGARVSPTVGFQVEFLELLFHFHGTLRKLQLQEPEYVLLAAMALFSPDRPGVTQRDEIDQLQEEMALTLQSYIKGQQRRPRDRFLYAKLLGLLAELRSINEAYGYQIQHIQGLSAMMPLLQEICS

For assay [11] the target is unchanged. The assay can be described thus: qHTS assay to identify small molecule antagonists of the constitutive androstane receptor (CAR) signaling pathway (AID 1224838).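 Further: HepG2 cells stably expressing hCAR with CYP2B6 luciferase reporter stimulated by CITCO; nearly all actives have a fitted effect of over 40% in size.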 Further: potency means the concentration at half of the fitted maximal effect. In a few lines:
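Reporter luminescence was quantified after 24 h exposure of hCAR/CYP2B6-2.2kb double-stable HepG2 cells to compounds at 15 concentrations in the presence of 50 nM CITCO final.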

Assay [12] is described as follows: qHTS assay to identify small molecule agonists of the estrogen related receptor (ERR) signaling pathway (AID 1224820). In a few lines: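 Quantitative HTS of the LOPAC library used NTP ERR reporter cells treated 18 h at 37 C. Signal is luminescence after One-Glo addition and a 30 min room-temperature incubation.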
Assay [13] has as its system estrogen-related receptor alpha (ERRalpha) with PGC-1alpha coactivator, human. In words: qHTS assay to identify small molecule antagonists of the estrogen related receptor signaling pathway with the pleiotropic PPARgamma coactivator (PGC) (AID 1224821; calls by dose curve;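 further: series mostly up to about 46 µM; lower luminescence signal means antagonism of PGC/ERR signalling; nearly all actives have a fitted effect of over 50% in size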). The essentials:
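Quantitative HTS for antagonism: PGC/ERR cells received compounds after 6 h attachment and were incubated 18 h at 37 C, with luminescence (One-Glo) as the endpoint.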

Records with an inconclusive call do not appear. Unmarked numbers belong to inactive results. Active and inactive are the calls of the source. Unless noted, the call rests on the fitted dose curve; in most records, active means well fitted curve in the direction sought with a large enough effect in the repeat runs; inconclusive means weak or mixed curves; inactive means no such curve, though single readings can be large; an effect the other way counts as inactive or inconclusive.

Sequence of Luciferin 4-monooxygenase (Photinus pyralis) (P08659 whole entry, looked up): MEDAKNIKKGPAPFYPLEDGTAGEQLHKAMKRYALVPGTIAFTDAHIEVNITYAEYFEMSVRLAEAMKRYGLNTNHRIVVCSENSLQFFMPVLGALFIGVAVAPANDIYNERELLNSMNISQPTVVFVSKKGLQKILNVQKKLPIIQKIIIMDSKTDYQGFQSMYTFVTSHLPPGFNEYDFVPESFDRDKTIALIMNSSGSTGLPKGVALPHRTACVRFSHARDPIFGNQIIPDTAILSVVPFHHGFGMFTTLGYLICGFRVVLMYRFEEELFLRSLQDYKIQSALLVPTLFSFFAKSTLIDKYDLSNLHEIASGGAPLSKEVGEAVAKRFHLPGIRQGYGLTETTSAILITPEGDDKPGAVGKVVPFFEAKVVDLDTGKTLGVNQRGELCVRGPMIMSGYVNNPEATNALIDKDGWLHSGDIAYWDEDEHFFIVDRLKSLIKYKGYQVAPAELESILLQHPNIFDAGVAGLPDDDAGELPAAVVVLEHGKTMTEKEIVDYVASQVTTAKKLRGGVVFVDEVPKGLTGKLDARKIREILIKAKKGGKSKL

Turning to `N.N.N.N.N.N.N.N.N.N.N.N.N.N.O.O.[Cl-].[Cl-].[Cl-].[Cl-].[Cl-].[Cl-].[Ru+4].[Ru+5].[Ru+5]`, the Potency entry in [1] was “inactive”.

As for `CCOc1ccc([N+](=O)[O-])cc1`, the Potency in assay [2] and in assay [3] was 49.7 µM (active) throughout. Besides, the Potency result in assay [4], in assay [5] and in assay [6] was “inactive” in each case.

As for `O=C1Cc2ccccc2C1`, the Potency result in assay [4] and in [7] was “inactive” in each case.

`CN(C[C@@H](CC[N+]12CCC(C3CCCCC3)(CC1)CC2)c1ccc(Cl)c(Cl)c1)C(=O)c1cc(C(F)(F)F)cc(C(F)(F)F)c1`: the Potency was 43.6 µM (active) in assay [2]; 17.4 µM (active) in [3]; 54.5 µM (active) in assay [8]; 48.6 µM (active) in [9]; 68.6 µM (active) in assay [6]. Besides, the Potency entry in [7] and in assay [10] was “inactive” each time.

On to `Cc1cc(F)ccc1-c1cc(N2CC[C@@H](O)[C@H]2CO)ncc1N(C)C(=O)C(C)(C)c1cc(C(F)(F)F)cc(C(F)(F)F)c1`, for which the Potency was 17.1 µM (active) in assay [2], 17.1 µM (active) in [3], 42.6 µM (active) in [4] and 42.6 µM (active) in assay [9]. The Potency entry in assay [8], in [7], in assay [6] and in [10] was “inactive” in each case.

On to `N#Cc1ccc(C/C(=N/NC(=O)Nc2ccc(OC(F)(F)F)cc2)c2cccc(C(F)(F)F)c2)cc1`, for which the Potency result in assay [2], in assay [8], in [9], in [7], in assay [5] and in [6] was “inactive” in each case. Moreover, the Potency entry in [11] and in assay [10] was “inactive” throughout.

`CC(C)(c1ccc(Oc2ccc(N)cc2)cc1)c1ccc(Oc2ccc(N)cc2)cc1`: the Potency result in assay [2], in assay [3], in assay [8], in assay [4] and in assay [11] was “inactive” in each case. Moreover, the Potency in assay [7] was 22.4 µM (active).

On to `O=C1OC(=O)c2cc(-c3ccc4c(c3)C(=O)OC4=O)ccc21`, for which the Potency entry in assay [2], in assay [3], in assay [8], in [4], in [9] and in [7] was “inactive” throughout. For the same compound, the Potency entry in assay [5], in assay [6], in assay [11] and in assay [10] was “inactive” throughout.

`CCCCCCCCOC(=O)c1cc(O)c(O)c(O)c1`: the Potency was 54.9 µM (active) in [2], 43.6 µM (active) in assay [3] and 24.3 µM (active) in assay [9]. In addition, the Potency result in assay [8], in [4], in [7], in assay [6] and in assay [10] was “inactive” throughout.

For the compound `CN1C2CC(OC(=O)[C@H](CO)c3ccccc3)CC1C1OC12` (stereo partly specified), the Potency result in assay [1] was “inactive”.

As for `O=S(=O)(c1ccc(OCc2ccccc2)cc1)c1ccccc1O`, the Potency result in [2], in [3], in [7], in [6], in [11] and in [10] was “inactive” each time.

Take `CN1CCN(CCCN2c3ccccc3Sc3ccc(C(F)(F)F)cc32)CC1`: the Potency entry in [2], in assay [8], in assay [12], in assay [13], in assay [7] and in assay [5] was “inactive” throughout. Also, the Potency result in assay [6], in [11] and in [10] was “inactive” throughout. For the same compound, the figures for the Potency in assay [3], in assay [4] and in assay [9] were 21.3 µM (active), 23.7 µM (active) and 29.8 µM (active), respectively.

As for `Cc1ccc(S(=O)(=O)C(I)I)cc1`, the Potency in assay [2] is 17.4 µM (active); in [3], 12.3 µM (active); in assay [8], 43.3 µM (active); in assay [4], 9.69 µM (active); in assay [9], 61.1 µM (active); in [7] it was 39.9 µM (active). Also, the Potency in [5] is 48.6 µM (active); in assay [6] it was 34.4 µM (active); in assay [11], 27.3 µM (active). In addition, in [10], the Potency entry was “inactive”.

In the case of `C=CC1(C)CC(=O)C2(O)C(C)(O1)C(OC(C)=O)C(O)C1C(C)(C)CCC(O)C12C` (stereo unspecified), the Potency entry in [1] is “inactive”.

Turning to `COc1cccc(-c2ccc(/C=C\CN3CCCCCC3)cc2Cl)c1`, the Potency in [3] was 43.4 µM (active). Moreover, the Potency result in [9], in assay [7], in assay [5], in [11] and in assay [10] was “inactive” in each case.

For the origin of these results see PubChem BioAssay (Tox21).
